Legend:
Details in all cases: treatment time: 24 h
A549-ACTB-RAB5A [1] = assay: lowest phenotypically active concentration; higher = less potent
How it was run: (§1)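 Cells from fifteen gene-edited reporter lines (A549, HepG2 and WPMY1) were treated for 24 h at 0.3, 1, 3 or 9 µM and imaged live, four wells per condition. Features were normalised per well to solvent control wells. A condition deviated if ≥3 of 4 wells passed the 95th percentile of control Euclidean distances and was reproducible if its median replicate Pearson correlation beat the 95th percentile of non-replicates; phenotypic activity needed both.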

A549-GM130-SQSTM1 [2] = assay: as above
How it was run: as §1

A549-TUBA1B-RELA [3] = assay: as above
How it was run: as §1

WPMY1-CANX-COX4 [4] = assay: as above
How it was run: as §1

A549-ACTB-RAB5A [5] = assay: phenotypically active (imaging signature differs from DMSO and reproducible) at any of 0.3-9 uM (binary (1 = active, 0 = inactive)); higher = active
How it was run: as §1

A549-CANX-COX4 = assay: as above
How it was run: as §1

A549-GM130-SQSTM1 [6] = assay: as above
How it was run: as §1

A549-TP53BP1-CLTA = assay: as above
How it was run: as §1

A549-TUBA1B-RELA [7] = assay: as above
How it was run: as §1

HepG2-ACTB-RAB5A = assay: as above
How it was run: as §1

HepG2-CANX-COX4 = assay: as above
How it was run: as §1

HepG2-GM130-SQSTM1 = assay: as above
How it was run: as §1

HepG2-TP53BP1-CLTA = assay: as above
How it was run: as §1

HepG2-TUBA1B-RELA = assay: as above
How it was run: as §1

WPMY1-ACTB-RAB5A = assay: as above
How it was run: as §1

WPMY1-CANX-COX4 [8] = assay: as above
How it was run: as §1

WPMY1-GM130-SQSTM1 [9] = assay: as above
How it was run: as §1

WPMY1-TP53BP1-CLTA = assay: as above
How it was run: as §1

WPMY1-TUBA1B-RELA = assay: as above
How it was run: as §1

WPMY1-GM130-SQSTM1 [10] = assay: lowest phenotypically active concentration; higher = less potent
How it was run: as §1

Structure (SMILES) | lowest phenotypically active concentration (A549-ACTB-RAB5A [1]) [µM] | lowest phenotypically active concentration (A549-GM130-SQSTM1 [2]) [µM] | lowest phenotypically active concentration (A549-TUBA1B-RELA [3]) [µM] | lowest phenotypically active concentration (WPMY1-CANX-COX4 [4]) [µM] | phenotypically active (A549-ACTB-RAB5A [5]) | phenotypically active (A549-CANX-COX4) | phenotypically active (A549-GM130-SQSTM1 [6]) | phenotypically active (A549-TP53BP1-CLTA) | phenotypically active (A549-TUBA1B-RELA [7]) | phenotypically active (HepG2-ACTB-RAB5A) | phenotypically active (HepG2-CANX-COX4) | phenotypically active (HepG2-GM130-SQSTM1) | phenotypically active (HepG2-TP53BP1-CLTA) | phenotypically active (HepG2-TUBA1B-RELA) | phenotypically active (WPMY1-ACTB-RAB5A) | phenotypically active (WPMY1-CANX-COX4 [8]) | phenotypically active (WPMY1-GM130-SQSTM1 [9]) | phenotypically active (WPMY1-TP53BP1-CLTA) | phenotypically active (WPMY1-TUBA1B-RELA) | lowest phenotypically active concentration (WPMY1-GM130-SQSTM1 [10]) [µM]
N#C/C(=C/c1ccc(-c2cc(Cl)ccc2Cl)o1)C(=O)Nc1cccc2ncccc12 | 3 | 9 | ≤ 0.3 | 9 | 1 (active) | 0 (inactive) | 1 (active) | 0 (inactive) | 1 (active) | 1 (active) | 0 (inactive) | 0 (inactive) | 0 (inactive) | 0 (inactive) | 0 (inactive) | 1 (active) | 0 (inactive) | 0 (inactive) | 0 (inactive) | –
CN1CCN(c2ccc(-c3cccc(CN4CCOCC4)c3)cc2NC(=O)c2c[nH]c(=O)cc2C(F)(F)F)CC1 | 9 | 9 | 9 | 9 | 1 (active) | 0 (inactive) | 1 (active) | 0 (inactive) | 1 (active) | 0 (inactive) | 0 (inactive) | 1 (active) | 1 (active) | 1 (active) | 0 (inactive) | 1 (active) | 1 (active) | 1 (active) | 1 (active) | 9
Cc1cc2nc(NCCCO)n(CC(=O)c3cc(C(C)(C)C)c(O)c(C(C)(C)C)c3)c2cc1C | 3 | 3 | 9 | – | 1 (active) | 0 (inactive) | 1 (active) | 0 (inactive) | 1 (active) | 1 (active) | 0 (inactive) | 0 (inactive) | 0 (inactive) | 1 (active) | 0 (inactive) | 0 (inactive) | 0 (inactive) | 0 (inactive) | 0 (inactive) | –
COc1cc(C(C)=O)ccc1OCCCN1CCC(c2noc3cc(F)ccc23)CC1 [iloperidone] | 3 | 9 | 3 | – | 1 (active) | 0 (inactive) | 1 (active) | 0 (inactive) | 1 (active) | 0 (inactive) | 0 (inactive) | 0 (inactive) | 0 (inactive) | 0 (inactive) | 0 (inactive) | 0 (inactive) | 0 (inactive) | 0 (inactive) | 0 (inactive) | –
N#Cc1cccc(-c2c[nH]c3ncnc(N4CCOCC4)c23)c1 | 9 | 9 | 9 | 9 | 1 (active) | 0 (inactive) | 1 (active) | 0 (inactive) | 1 (active) | 1 (active) | 1 (active) | 1 (active) | 1 (active) | 1 (active) | 1 (active) | 1 (active) | 0 (inactive) | 1 (active) | 0 (inactive) | –
CC(CN(C)C)CN1c2ccccc2CCc2ccccc21 (stereo not given) [trimipramine] | 9 | 9 | 9 | 9 | 1 (active) | 0 (inactive) | 1 (active) | 0 (inactive) | 1 (active) | 1 (active) | 0 (inactive) | 0 (inactive) | 0 (inactive) | 1 (active) | 1 (active) | 1 (active) | 1 (active) | 0 (inactive) | 0 (inactive) | 9
Fc1ccc([C@@H]2CCNC[C@H]2COc2ccc3c(c2)OCO3)cc1 [paroxetine] | 3 | 3 | 3 | 9 | 1 (active) | 0 (inactive) | 1 (active) | 0 (inactive) | 1 (active) | 1 (active) | 0 (inactive) | 1 (active) | 1 (active) | 1 (active) | 1 (active) | 1 (active) | 1 (active) | 1 (active) | 1 (active) | 9
Cc1c(O)cccc1C(=O)N[C@@H](CSc1ccccc1)[C@H](O)CN1C[C@H]2CCCC[C@H]2C[C@H]1C(=O)NC(C)(C)C [nelfinavir] | 9 | 9 | 9 | 9 | 1 (active) | 0 (inactive) | 1 (active) | 0 (inactive) | 1 (active) | 1 (active) | 1 (active) | 1 (active) | 0 (inactive) | 1 (active) | 1 (active) | 1 (active) | 1 (active) | 0 (inactive) | 1 (active) | 3
CC(=O)Nc1ccc(NC(=S)NC(=O)c2ccc(C(C)(C)C)cc2)cc1 [Tenovin-1] | 1 | 1 | 1 | 9 | 1 (active) | 0 (inactive) | 1 (active) | 0 (inactive) | 1 (active) | 0 (inactive) | 1 (active) | 0 (inactive) | 1 (active) | 1 (active) | 1 (active) | 1 (active) | 1 (active) | 1 (active) | 1 (active) | 1
CCN(CCO)CCCC(C)Nc1ccnc2cc(Cl)ccc12 (stereo not given) [hydroxychloroquine] | 9 | 9 | 9 | 9 | 1 (active) | 0 (inactive) | 1 (active) | 0 (inactive) | 1 (active) | 0 (inactive) | 0 (inactive) | 1 (active) | 0 (inactive) | 1 (active) | 1 (active) | 1 (active) | 1 (active) | 0 (inactive) | 1 (active) | 9
COc1cc2c(cc1OCCCN1CCCC1)N=C(N)C21CCC1 | 9 | 9 | 9 | – | 1 (active) | 0 (inactive) | 1 (active) | 0 (inactive) | 1 (active) | 0 (inactive) | 0 (inactive) | 0 (inactive) | 0 (inactive) | 0 (inactive) | 0 (inactive) | 0 (inactive) | 0 (inactive) | 0 (inactive) | 0 (inactive) | –
CCSc1ccc2c(c1)N(CCCN1CCN(C)CC1)c1ccccc1S2 [thiethylperazine] | 3 | 3 | 3 | 9 | 1 (active) | 0 (inactive) | 1 (active) | 0 (inactive) | 1 (active) | 1 (active) | 0 (inactive) | 1 (active) | 0 (inactive) | 1 (active) | 1 (active) | 1 (active) | 1 (active) | 1 (active) | 1 (active) | 9
CN1C(=O)/C(=C2/Nc3ccccc3/C2=N/O)c2ccc(Br)cc21 | ≤ 0.3 | ≤ 0.3 | ≤ 0.3 | 9 | 1 (active) | 0 (inactive) | 1 (active) | 0 (inactive) | 1 (active) | 1 (active) | 1 (active) | 0 (inactive) | 0 (inactive) | 0 (inactive) | 1 (active) | 1 (active) | 1 (active) | 0 (inactive) | 0 (inactive) | ≤ 0.3
CC(=O)O[C@@H]1C[C@H]2C(C)(C)C(=O)C=C[C@]2(C)[C@H]2CC[C@@]3(C)[C@H](c4ccoc4)OC(=O)[C@H]4O[C@]43[C@@]21C [gedunin] | 3 | 9 | 9 | 9 | 1 (active) | 0 (inactive) | 1 (active) | 0 (inactive) | 1 (active) | 0 (inactive) | 1 (active) | 1 (active) | 1 (active) | 1 (active) | 1 (active) | 1 (active) | 1 (active) | 0 (inactive) | 0 (inactive) | 9
O=C(Nc1nc2cc(C(F)(F)F)cc(NC3CC3)n2n1)c1cccnc1 | 3 | 3 | 9 | 9 | 1 (active) | 0 (inactive) | 1 (active) | 0 (inactive) | 1 (active) | 0 (inactive) | 1 (active) | 0 (inactive) | 1 (active) | 1 (active) | 1 (active) | 1 (active) | 0 (inactive) | 1 (active) | 0 (inactive) | –
CN1CCC(CN2c3ccccc3Sc3ccccc32)C1 (stereo not given) [methdilazine] | 9 | 3 | 3 | 9 | 1 (active) | 0 (inactive) | 1 (active) | 0 (inactive) | 1 (active) | 1 (active) | 0 (inactive) | 1 (active) | 1 (active) | 1 (active) | 1 (active) | 1 (active) | 1 (active) | 1 (active) | 1 (active) | 3
CCCCCCCCCCCCC/C=C/[C@@H](O)[C@H](CO)N(C)C [N,N-Dimethylsphingosine] | 3 | 1 | 3 | 3 | 1 (active) | 0 (inactive) | 1 (active) | 0 (inactive) | 1 (active) | 1 (active) | 1 (active) | 1 (active) | 1 (active) | 1 (active) | 1 (active) | 1 (active) | 1 (active) | 1 (active) | 1 (active) | 3
CN(C)CCCN1c2ccccc2Sc2ccc(C(F)(F)F)cc21 [triflupromazine] | 3 | 9 | 9 | 9 | 1 (active) | 0 (inactive) | 1 (active) | 0 (inactive) | 1 (active) | 1 (active) | 0 (inactive) | 0 (inactive) | 0 (inactive) | 1 (active) | 1 (active) | 1 (active) | 1 (active) | 0 (inactive) | 1 (active) | 9
CN(C)CC(O)Cn1c2ccc(Br)cc2c2cc(Br)ccc21 (stereo not given) [Wiskostatin] | 3 | 1 | 1 | 3 | 1 (active) | 0 (inactive) | 1 (active) | 0 (inactive) | 1 (active) | 1 (active) | 1 (active) | 1 (active) | 1 (active) | 1 (active) | 1 (active) | 1 (active) | 1 (active) | 1 (active) | 1 (active) | 3
NC(=O)C(c1ccccc1)(c1ccccc1)[C@@H]1CCN(CCc2ccc3c(c2)CCO3)C1 [darifenacin] | 9 | 9 | 9 | – | 1 (active) | 0 (inactive) | 1 (active) | 0 (inactive) | 1 (active) | 1 (active) | 1 (active) | 1 (active) | 1 (active) | 0 (inactive) | 0 (inactive) | 0 (inactive) | 1 (active) | 1 (active) | 0 (inactive) | 9
CN(C)CCCN1c2ccccc2CCc2ccc(Cl)cc21 [clomipramine] | 3 | 9 | 9 | 9 | 1 (active) | 0 (inactive) | 1 (active) | 0 (inactive) | 1 (active) | 1 (active) | 0 (inactive) | 0 (inactive) | 1 (active) | 1 (active) | 1 (active) | 1 (active) | 1 (active) | 1 (active) | 1 (active) | 9

From the supplement of paper PMC7411054
